For 22 compounds, inhibition, growth inhibition and outcome results are on record in PubChem BioAssay.

Values without a mark were called inactive. For some of these results: Potency and affinity values are given separately. The source made the active and inactive calls. Unless noted, the rule behind the calls is not given here.

A short description of experiment [1]: human hepatoma cell viability loss – ATP luminescence, cytotoxicity control for P. falciparum antimalarial project, primary screen (AID 2303;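 active = inhibition above 50%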;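 note: 0% = DMSO wells and 100% = digitonin-killed cells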). The settings on record: HepG2 viability, 24-48 h, at 10 µM, active compounds read high.
In experiment [2] the target is L-lactate dehydrogenase (Plasmodium falciparum (isolate CDC / Honduras)) (UniProt Q27743). The experiment is described as follows: PfLDH activity inhibition – cell lysate, 3D7 strain, counter-screen for P. falciparum growth inhibition project (AID 2304).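 Note: 0% = vehicle and 100% = reference inhibitor.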 As to conditions: P. falciparum 3D7 crude extract, LDH APAD/NBT absorbance; at 2 µM; active compounds read high. For orientation: A counterscreen serves to expose hits that act by an unwanted route or on another target.
Sequence of L-lactate dehydrogenase (Plasmodium falciparum (isolate CDC / Honduras)) (Q27743 whole entry, looked up): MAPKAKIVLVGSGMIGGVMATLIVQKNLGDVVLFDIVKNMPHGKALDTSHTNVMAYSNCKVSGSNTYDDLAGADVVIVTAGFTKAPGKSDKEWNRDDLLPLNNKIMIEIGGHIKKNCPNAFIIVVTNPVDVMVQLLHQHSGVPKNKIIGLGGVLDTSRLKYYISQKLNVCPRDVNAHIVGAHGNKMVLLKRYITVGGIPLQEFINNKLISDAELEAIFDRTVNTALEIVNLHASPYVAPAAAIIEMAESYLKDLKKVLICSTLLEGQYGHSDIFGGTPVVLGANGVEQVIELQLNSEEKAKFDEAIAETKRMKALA

Experiment [3] can be described thus: inhibition of 3D7 malaria parasite growth – strain 3D7 (AID 2306).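 Note: 0% = DMSO wells and 100% = chloroquine plus artemisinin control wells.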 As to conditions: P. falciparum 3D7 erythrocytic growth, LDH absorbance, 72 h; at 2 µM; active compounds read high.
The target of experiment [4] is Calcium-dependent protein kinase 1 (Plasmodium falciparum (isolate 3D7)) (UniProt P62344). The experiment is described as follows: PfCDPK1 kinase inhibitors, biochemical, TCAMS library (AID 1159585; cut-off not given, nearly all actives have IC50 up to about 0.98 µM;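 note: inhibitors leave more ATP so luminescence rises with inhibition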). As to conditions: recombinant PfCDPK1, Kinase-Glo ATP depletion luminescence.
Sequence of Calcium-dependent protein kinase 1 (Plasmodium falciparum (isolate 3D7)) (P62344 whole entry, looked up): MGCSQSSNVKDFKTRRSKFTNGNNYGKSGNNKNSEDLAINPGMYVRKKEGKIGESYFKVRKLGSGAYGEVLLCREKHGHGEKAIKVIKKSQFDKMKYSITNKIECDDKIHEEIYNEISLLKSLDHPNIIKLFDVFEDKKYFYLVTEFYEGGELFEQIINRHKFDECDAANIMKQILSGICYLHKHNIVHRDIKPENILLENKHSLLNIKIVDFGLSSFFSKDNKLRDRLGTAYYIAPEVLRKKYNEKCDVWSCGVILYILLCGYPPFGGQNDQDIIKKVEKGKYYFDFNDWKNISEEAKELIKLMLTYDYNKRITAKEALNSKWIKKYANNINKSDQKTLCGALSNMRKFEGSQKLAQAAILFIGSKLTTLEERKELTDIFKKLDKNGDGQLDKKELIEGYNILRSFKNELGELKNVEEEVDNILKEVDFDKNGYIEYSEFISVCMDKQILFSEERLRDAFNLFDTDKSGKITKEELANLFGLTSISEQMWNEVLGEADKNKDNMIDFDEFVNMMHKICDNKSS
The target in experiment [5] is Plasmodium falciparum protein kinase 6 (PK6, PF3D7_1337100) (UniProt Q8IDW1). As to the kind of experiment: PfPK6 kinase inhibitors, biochemical, TCAMS library (AID 1159586). The settings on record: recombinant PfPK6, Kinase-Glo ATP depletion luminescence. (Kinase-Glo reads ATP consumption through a luciferase reaction.)
Sequence of Plasmodium falciparum protein kinase 6 (PK6, PF3D7_1337100) (Q8IDW1 1-305): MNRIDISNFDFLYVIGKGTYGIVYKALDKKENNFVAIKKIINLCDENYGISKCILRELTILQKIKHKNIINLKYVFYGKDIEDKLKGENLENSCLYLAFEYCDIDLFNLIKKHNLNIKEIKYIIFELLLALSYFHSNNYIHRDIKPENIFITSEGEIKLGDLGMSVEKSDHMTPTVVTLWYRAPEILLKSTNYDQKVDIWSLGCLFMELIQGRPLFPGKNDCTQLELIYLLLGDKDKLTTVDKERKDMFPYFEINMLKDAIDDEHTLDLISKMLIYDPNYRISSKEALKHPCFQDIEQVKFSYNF
Experiment [6] has as its target Protein kinase 7 (PK7), Plasmodium falciparum 3D7 (PF3D7_0213400) (UniProt Q7YTF7). As to the kind of experiment: inhibition of Plasmodium PK7 catalytic activity – biochemical, TCAMS antimalarial set, Kinase-Glo luminescence (AID 1159587). The settings on record: recombinant PfPK7, Kinase-Glo ATP depletion luminescence.
Experiment [7] deals with Calcium-dependent protein kinase 4 (Plasmodium falciparum (isolate 3D7)) (UniProt Q8IBS5). As to the kind of experiment: PfCDPK4 kinase inhibitors, biochemical, TCAMS library (AID 1159588; cut-off not given, nearly all actives have IC50 up to about 0.91 µM). As to conditions: recombinant PfCDPK4, Kinase-Glo ATP depletion luminescence.
Sequence of Calcium-dependent protein kinase 4 (Plasmodium falciparum (isolate 3D7)) (Q8IBS5 whole entry, looked up): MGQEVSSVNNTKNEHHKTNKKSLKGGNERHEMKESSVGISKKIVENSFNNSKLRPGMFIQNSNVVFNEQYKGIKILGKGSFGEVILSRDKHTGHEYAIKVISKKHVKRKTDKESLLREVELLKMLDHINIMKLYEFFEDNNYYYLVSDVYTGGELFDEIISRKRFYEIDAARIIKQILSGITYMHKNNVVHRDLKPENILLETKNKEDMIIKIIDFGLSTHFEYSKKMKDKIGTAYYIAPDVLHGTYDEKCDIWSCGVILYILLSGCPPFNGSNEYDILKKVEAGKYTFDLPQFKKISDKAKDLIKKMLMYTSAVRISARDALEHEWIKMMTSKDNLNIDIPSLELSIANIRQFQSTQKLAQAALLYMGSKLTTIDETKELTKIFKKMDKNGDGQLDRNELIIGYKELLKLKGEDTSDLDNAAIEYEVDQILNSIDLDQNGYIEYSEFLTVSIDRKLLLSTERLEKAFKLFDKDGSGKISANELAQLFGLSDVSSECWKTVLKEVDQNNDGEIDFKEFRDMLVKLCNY
Experiment [8] can be described thus: antimalarial activity against Dd2 strain (AID 2302;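 active = growth inhibition above 50% at the single 2 µM test dose, taken to imply half-maximal potency below 2 µM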;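 note: 0% = DMSO untreated growth and 100% = chloroquine plus artemisinin killed control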). The settings on record: P. falciparum Dd2 in RBCs, LDH growth readout, 72 h; at 2 µM; active compounds read high.

Sequence of Protein kinase 7 (PK7), Plasmodium falciparum 3D7 (PF3D7_0213400) (Q7YTF7 1-343): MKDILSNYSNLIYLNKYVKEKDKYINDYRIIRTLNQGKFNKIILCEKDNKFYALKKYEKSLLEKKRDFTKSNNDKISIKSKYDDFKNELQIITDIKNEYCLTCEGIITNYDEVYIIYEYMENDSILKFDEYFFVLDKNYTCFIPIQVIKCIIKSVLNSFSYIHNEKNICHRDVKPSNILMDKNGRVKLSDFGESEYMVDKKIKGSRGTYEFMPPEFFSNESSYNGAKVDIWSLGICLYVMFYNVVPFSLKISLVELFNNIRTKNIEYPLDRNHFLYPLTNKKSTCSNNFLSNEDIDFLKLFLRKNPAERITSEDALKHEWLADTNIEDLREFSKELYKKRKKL

Consider `CCn1c(-c2nonc2N)nc2c(-c3cccc(NC(=O)NCc4ccccc4)c3)ncc(OCCCN)c21`, for which the values for the inhibition in experiment [1] and in experiment [2] were 5% and -7%, respectively. Further, the growth inhibition in experiment [3] is 99% (active). The outcome in experiment [4], in experiment [5], in experiment [6] and in experiment [7] was inactive.

As for `COc1ccc(C2CC(c3cccs3)=NN2C(=O)COc2cccc(C(C)=O)c2)cc1OC` (centres undefined), the inhibition was 10% in experiment [1] and -2% in experiment [2]. Moreover, the growth inhibition in experiment [3] is 99% (active). For the same compound, the result in experiment [4], in experiment [5], in experiment [6] and in experiment [7] was inactive.

As for `CNC(=O)c1ccc(/C=C/C(=O)N2CCc3ccc(-c4ccccc4)cc3C2c2cccc(C(F)(F)F)c2)cc1` (centres undefined), the inhibition in experiment [1] was 9%; in experiment [2], 5%. The growth inhibition in experiment [3] was 91% (active). Moreover, the outcome in experiment [4], in experiment [5], in experiment [6] and in experiment [7] was inactive.

Consider `O=C(c1ccccc1)N1CCC[C@](CCCN2CCN(c3ccccc3O)CC2)(c2ccc(Cl)c(Cl)c2)C1`, for which the figures for the inhibition in experiment [1] and in experiment [2] were 16% and -3%, respectively. The growth inhibition in experiment [3] was 80% (active). In addition, the outcome in experiment [4], in experiment [5], in experiment [6] and in experiment [7] was inactive.

In the case of `O=C(NCCCCN1CCC(c2ccc3c(c2OCCCO)CCCC3)CC1)c1ccc(-c2ccc(C(F)(F)F)cc2)c(CO)c1`, the figures for the inhibition in experiment [1] and in experiment [2] were 66% (active) and 4%, respectively. The growth inhibition in experiment [3] was 95% (active). The outcome in experiment [4], in experiment [5], in experiment [6] and in experiment [7] was inactive.

Regarding `CC(C)Cc1csc(NC(=O)C=Cc2ccco2)c1C(=O)O`, the inhibition in experiment [1] was 4%; in experiment [2], -2%. Besides, the growth inhibition in experiment [3] is 82% (active). For the same compound, the outcome in experiment [4], in experiment [5], in experiment [6] and in experiment [7] was inactive.

For the compound `CCc1cc(-c2n[nH]c(C(F)(F)F)c2-c2ccccc2)c(O)cc1OC`, the figures for the inhibition in experiment [1] and in experiment [2] were 9% and 1%, respectively. Besides, in experiment [3], the growth inhibition is 84% (active). Besides, the result in experiment [4], in experiment [5], in experiment [6] and in experiment [7] was inactive.

Regarding `O=C(Nc1nccs1)c1sc2ccccc2c1O`, the inhibition in experiment [1] was -2%; in experiment [2], -1%. For the same compound, the growth inhibition in experiment [3] was 96% (active). Further, the result in experiment [4], in experiment [5], in experiment [6] and in experiment [7] was inactive.

Take `CCCCNC(=O)C1CCCN(C(=O)c2ccc(O)c(-c3ccc(Cl)c(Cl)c3)c2)C1` (centres undefined): the inhibition in experiment [1] is 3%; in experiment [2], 2%. Also, the growth inhibition in experiment [3] is 83% (active). The result in experiment [4], in experiment [5], in experiment [6] and in experiment [7] was inactive.

For `CC(C)C(=O)NC(NC(=S)Nc1ccc(Br)cc1)C(Cl)(Cl)Cl` (centres undefined), the inhibition in experiment [1] was -5%; in experiment [2], 3%. Also, in experiment [3], the growth inhibition is 93% (active). For the same compound, the result in experiment [4], in experiment [5], in experiment [6] and in experiment [7] was inactive.

Regarding `N#Cc1cc(N(CCCOc2cccc(OC(F)(F)F)c2)Cc2ccccc2C(F)(F)F)ccc1C(F)(F)F`, the inhibition was 2% in experiment [1] and 0% in experiment [2]. Further, the growth inhibition in experiment [3] was 94% (active). Besides, the result in experiment [4], in experiment [5], in experiment [6] and in experiment [7] was inactive.

For the compound `COc1ccc(CNC(=O)Nc2cccc(-c3csc(N=C(N)N)n3)c2)cc1`, the inhibition in experiment [1] is 8%; in experiment [2] it was 1%. In addition, in experiment [3], the growth inhibition is 80% (active). Besides, the outcome in experiment [4], in experiment [5], in experiment [6] and in experiment [7] was inactive.

With `Oc1ccc(CCNCCCCCNCCCc2ccc(Cl)cc2)cc1O`, the inhibition in experiment [1] was 22%; in experiment [2] it was -3%. In experiment [3], the growth inhibition is 91% (active). Further, the result in experiment [4], in experiment [5], in experiment [6] and in experiment [7] was inactive.

Turning to `C#CCNC(=O)c1ccc(-c2ccnc(Nc3cccc(CCCN4CCOCC4)c3)n2)s1`, the growth inhibition in experiment [8] is 45%; in experiment [3] it was 82% (active). Moreover, the inhibition in experiment [1] was 54% (active); in experiment [2], -4%. Further, the outcome in experiment [4], in experiment [6] and in experiment [7] was inactive.

For the compound `O=C(O)c1cccnc1Sc1ccc(Cl)cc1`, the growth inhibition in experiment [8] was 4%; in experiment [3], 100% (active). Besides, the inhibition in experiment [1] was 5%; in experiment [2], 3%. The outcome in experiment [4], in experiment [6] and in experiment [7] was inactive.

On to `CN(c1ccc(NC(=O)Nc2cccc(Cl)c2)cc1)c1ccnc(N)n1`, for which the growth inhibition was 40% in experiment [8] and 100% (active) in experiment [3]. Further, the values for the inhibition in experiment [1] and in experiment [2] were 75% (active) and -1%, respectively. Further, the result in experiment [4], in experiment [6] and in experiment [7] was inactive.

On to `CS(=O)(=O)Cc1cccc(Nc2ncc(Cl)c(Nc3cccnc3C(N)=O)n2)c1`, for which the results for the growth inhibition in experiment [8] and in experiment [3] were 97% (active) and 96% (active), respectively. In addition, the inhibition in experiment [1] is 56% (active); in experiment [2] it was -3%. Moreover, the outcome in experiment [4], in experiment [6] and in experiment [7] was inactive.

For `CC(C)(CNCc1ccc(F)c(F)c1)c1nc(-c2ccc(Cl)c(O)c2)c(-c2ccnc(N)n2)[nH]1`, the growth inhibition in experiment [8] is 79% (active); in experiment [3] it was 99% (active). In addition, the values for the inhibition in experiment [1] and in experiment [2] were 41% and -4%, respectively. Moreover, the outcome in experiment [5], in experiment [6] and in experiment [7] was inactive.

Turning to `C(=N\Nc1nccc2sc(-c3ccccc3)cc12)/c1cccnc1`, the growth inhibition in experiment [8] was 10%; in experiment [3] it was 97% (active). Moreover, the inhibition in experiment [1] is -9%; in experiment [2] it was 8%. Also, the outcome in experiment [4], in experiment [6] and in experiment [7] was inactive.

For `COc1c(CN2CCCC2)cccc1-c1cc2c(-c3ccc(C(=O)O)c(C(C)C)c3)ccnc2[nH]1`, the values for the growth inhibition in experiment [8] and in experiment [3] were 98% (active) and 99% (active), respectively. For the same compound, the values for the inhibition in experiment [1] and in experiment [2] were 56% (active) and -1%, respectively. In addition, the result in experiment [4], in experiment [6] and in experiment [7] was inactive.

Regarding `CC(C)(CNCc1ccc(C(F)(F)F)cc1)c1nc(-c2ccc(Cl)c(O)c2)c(-c2ccnc(N)n2)[nH]1`, the growth inhibition in experiment [8] was 37%; in experiment [3] it was 101% (active). Also, the inhibition in experiment [1] is 32%; in experiment [2], -2%. Further, the outcome in experiment [5], in experiment [6] and in experiment [7] was inactive.

As for `CC(=O)Nc1nc(C)c(-c2csc(Nc3ccc(Cl)cc3)n2)s1`, the values for the growth inhibition in experiment [8] and in experiment [3] were 93% (active) and 96% (active), respectively. For the same compound, the inhibition in experiment [1] was 14%; in experiment [2] it was 0%. Moreover, the outcome in experiment [4], in experiment [6] and in experiment [7] was inactive.

By inhibition is commonly meant the relative decrease from the control value, in per cent.
